Each structure is given as a SMILES string. Screen size: about 200,000 compounds; about 810 (0.41%) were called active. Rule as the data show it: active = activation above about 19%; inactive = the rest. The entries come from a sample that favours actives as a whole.

This assay deals with Peroxisome proliferator-activated receptor gamma (Homo sapiens) (UniProt P37231). As to the kind of experiment: enhancers of SRC-1 binding to PPARgamma – biochemical, primary screen (AID 631).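 Also: 0% = DMSO and 100% = reference agonist.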 The note with it: PPARgamma-SRC-1 coactivator recruitment biochemical assay; at 8 µM; hits give high values.
Sequence of Peroxisome proliferator-activated receptor gamma (Homo sapiens) (P37231 whole entry, looked up): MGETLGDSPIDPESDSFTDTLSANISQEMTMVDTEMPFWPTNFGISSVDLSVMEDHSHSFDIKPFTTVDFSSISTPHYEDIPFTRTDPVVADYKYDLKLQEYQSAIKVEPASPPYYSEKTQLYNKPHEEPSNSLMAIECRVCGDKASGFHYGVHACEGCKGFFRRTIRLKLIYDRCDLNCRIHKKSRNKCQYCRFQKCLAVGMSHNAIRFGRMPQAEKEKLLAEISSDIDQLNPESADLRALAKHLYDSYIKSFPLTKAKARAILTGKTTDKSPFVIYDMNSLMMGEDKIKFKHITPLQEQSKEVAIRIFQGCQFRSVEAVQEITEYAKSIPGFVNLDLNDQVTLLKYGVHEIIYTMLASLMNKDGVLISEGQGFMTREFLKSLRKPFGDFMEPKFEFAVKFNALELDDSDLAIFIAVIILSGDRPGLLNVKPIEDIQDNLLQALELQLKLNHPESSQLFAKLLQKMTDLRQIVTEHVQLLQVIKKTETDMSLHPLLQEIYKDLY
As to `CCOC(=O)Cc1cc(=O)[nH]c(=O)[nH]1`, the activation was 1.2% (inactive).
Take `CC(C)N(Cc1ccccc1)C(=S)Nc1ccc(OC(F)F)cc1`: the activation is -4.1% (inactive).
Consider `COc1ccc(C(=O)C[n+]2ccc(C)cc2)cc1`, for which the activation is 0.2% (inactive).
For the compound `Cc1nc2ccccc2cc1OCc1ccc(F)cc1`, the activation was -0.6% (inactive).
Consider `Cc1cccc(C)c1NC(=O)C1(C)c2cccc[n+]2CC(=O)N1Cc1cccs1` (centres undefined), for which the activation was -2.9% (inactive).
With `O=C1CCCN1CCCNC(=S)Nc1ccc(F)c(Cl)c1`, the activation was -5.5% (inactive).
As for `N#C/C(C(=O)N1CCOCC1)=C1/SC(Cc2ccc(F)cc2)C(=O)N1c1ccccc1` (centres undefined), the activation is -4.4% (inactive).
`O=C(Nc1nnc(Cc2ccc(Cl)cc2)s1)c1cccnc1`: the activation was 0% (inactive).
Then `CCOc1ccc(S(=O)(=O)Nc2ccncc2)c(C)c1C`, with 7.6% (inactive).
As to `Cc1ccc(-c2ccc(/C=C(\C#N)C(N)=S)o2)c([N+](=O)[O-])c1`, the activation is 22.9% (active).
Regarding `CSc1c(SCc2ccccc2)cnn(Cc2ccccc2)c1=O`, the activation is 24% (active).
`COc1ccc(-n2c(C)cc(C(=O)COC(=O)c3cc(OC)c(OC)cc3NC(=O)c3cccs3)c2C)cc1`: the activation was 8.5% (inactive).
Then `CCN(CC)CCCNC(=O)c1cc(-c2cccc(Cl)c2)on1`, with 3.6% (inactive).
On to `CCN(CC)c1ccc(C(=O)N/N=C(\C)c2cccc(OC)c2)cc1`, for which the activation is 9.4% (inactive).
With `CCn1c(=O)cc(SCC(=O)NCc2ccc3c(c2)OCO3)c2ccccc21`, the activation is 21.9% (active).
The value for `COc1ccc(Cl)cc1C(=O)NCc1cn(C)nc1C` was 0.6% (inactive); that for `Cc1cnc(C(=O)N2CCCC(C(=O)c3ccc(C(F)(F)F)cc3)C2)cn1` (centres undefined) was 5.6% (inactive); that for `CCN1CCN(c2cc3nc(C)n(Cc4ccccc4)c(=O)c3cc2NC(=O)c2ccccc2F)CC1` was 3.9% (inactive).
`CC1(C)CN(c2ccc(-c3ccnc4ncnn34)cc2)C1=O`: the activation was -2.6% (inactive).
As to `COc1cccc(NC(=S)NC(=O)c2c(Cl)c(C)nn2C)c1`, the activation is 30.8% (active).
As to `C=CCn1cc(-c2cccc(C(F)(F)F)c2)cc(C#N)c1=O`, the activation is 5.6% (inactive).
In the case of `COCC1CCCN(Cc2nc(-c3ccc4c(c3)OCO4)no2)C1` (centres undefined), the activation is 10.9% (inactive).
In the case of `O=c1c2sccc2nc(SCc2cc(=O)n3ccccc3n2)n1-c1ccc(Br)cc1`, the activation was 3% (inactive).
In the case of `COC(=O)c1cc(OC)ccc1-c1ccc(OC)cc1`, the activation was 9.8% (inactive).
Regarding `O=C(NCCCN1CCN(c2ccc(F)cc2)CC1)Nc1ccc([N+](=O)[O-])cc1`, the activation was 11.9% (inactive).
On to `COC(=O)c1ccc(S(=O)(=O)c2ccc(C(=O)OC)s2)s1`, for which the activation was 26.8% (active).
With `O=C(Oc1ccccc1)Oc1ccc2c(c1)oc(=O)c1ccccc12`, the activation is 33.7% (active).
Regarding `O=C1CCC(=O)N1c1ccc(NCCc2ccccc2F)c([N+](=O)[O-])c1`, the activation is 9% (inactive).
Then `O=c1cc(O)c(-c2cccc(C(F)(F)F)c2)c(Cl)[nH]1`, with 8% (inactive).
Take `CC(C)N(C(=O)Cn1cc(SCC(=O)N2CCCC2)c2ccccc21)C(C)C`: the activation is 5.8% (inactive).
Take `COc1cccc(CNC(=O)CCC2CCCN(C(=O)c3ccoc3C)C2)c1` (centres undefined): the activation was 11.7% (inactive).
As to `C=CCn1c(-c2sc(-c3ccccc3)nc2C)n[nH]c1=S`, the activation is 0.8% (inactive).
For `COc1cc(OC)c(C2=NOC(C(=O)Nc3c(C)n(C)n(-c4ccccc4)c3=O)C2)cc1Cl` (centres undefined), the activation is 3.3% (inactive).
As for `CCOc1ccc(N=Cc2c(O)n(-c3cccc(C)n3)c(=O)c3ccccc23)cc1`, the activation was 1.1% (inactive).
Regarding `C/C(=N\NC(=O)OC(C)(C)C)c1ccc[nH]1`, the activation is -0.7% (inactive).
For the compound `Cc1ccc(/C=N/NC(=O)COc2ccccc2-c2ccccc2)cc1`, the activation was 2.1% (inactive).
Regarding `CC(=O)Nc1ccc(OCC(=O)NCc2ccc(C)cc2)cc1`, the activation is -5.7% (inactive).
As to `COc1cc(C2CC(=O)N3CN(Cc4ccccc4)CSC3=C2C#N)ccc1OCc1ccccc1` (centres undefined), the activation was 19% (active).
For `Cn1c(SCC(=O)Nc2ccc(Br)cc2F)nnc1-c1ccco1`, the activation is 0.1% (inactive).
Consider `O=C(O)Cc1sc(-c2ccc(C(=O)O)cc2)nc1-c1ccccc1`, for which the activation is 12.4% (inactive).
As for `O=C(Oc1ccc([N+](=O)[O-])cc1)c1ccc(Cl)c(S(=O)(=O)N2CCCCC2)c1`, the activation was -9.6% (inactive).
`Cc1ccc(NC(=O)CSCC(=O)NC2CCCCC2)cc1`: the activation was 6.7% (inactive).
As for `Cc1cccc2nc(CSc3nc4[nH]ncc4c(=O)n3-c3cccc(Cl)c3)cc(=O)n12`, the activation is 3.8% (inactive).
In the case of `CCCOc1ccc(N/C=C/C(=O)C(C)(C)C)cc1`, the activation was 2.3% (inactive).
The value for `CC(=O)n1c(C=Nc2ccccc2)c(O)c2ccccc21` was 22.7% (active); that for `COc1ccc(C2/C(=C(/O)c3ccccc3)C(=O)C(=O)N2c2ncccn2)cc1OC` (centres undefined) was 8.9% (inactive).
For the compound `Nc1ccc(Nc2ccccc2)cc1`, the activation is 20.9% (active).
For the compound `C=CCNC(=O)CSc1nc2sc(C)c(C)c2c(=O)[nH]1`, the activation was 1.1% (inactive).
With `CC(=O)c1cccc(CN2CCC(CO)(Cc3ccccc3)CC2)c1`, the activation was 0% (inactive).
Then `CCOc1ccc(N(CC(=O)NCCc2ccc(OC)cc2)S(C)(=O)=O)cc1`, with 0.5% (inactive); and `Cc1ccsc1C1C(C#N)=C(N)OC2=C1C(=O)CC(C)(C)C2` (centres undefined), with 11.2% (inactive); and `CCOC(=O)c1c(N)nn(C(=O)c2ccccc2)c1-c1ccccc1`, with 3% (inactive).
On to `Nc1nc(SCC(=O)NCCN2CCOCC2)nc2sc3c(c12)CCC3`, for which the activation is 6% (inactive).
Then `CCOc1ccc(CCNC(=O)CSc2cc(=O)n(C)c3ccc(Cl)cc23)cc1OCC`, with 12% (inactive).
Consider `CCn1c(=O)cc(SCC(=O)NCCC2=CCCCC2)c2ccccc21`, for which the activation is 13.8% (inactive).
As to `CCOc1cccc(C(=O)Nc2nnc(-c3cccs3)s2)c1`, the activation was 41.8% (active).
With `CC1CN(CCCOc2ccccc2-c2ccccc2)CC(C)O1` (centres undefined), the activation was 6.7% (inactive).
Regarding `CCCNC(=O)c1c(Cl)cnn1-c1ccc(C)cc1`, the activation is -0.9% (inactive).
Regarding `Cc1c(Cc2ccccc2)c(=O)oc2cc(OCC(N)=O)ccc12`, the activation is -0.5% (inactive).
`Cc1ccc(OCC(=O)Nc2ccc(S(=O)(=O)Nc3ccccn3)cc2)cc1`: the activation was 2.2% (inactive).
As for `COc1ccc(CCN=C2SCC(=O)N2Cc2ccccc2)cc1OC`, the activation is -0.6% (inactive).
Then `Cc1ccc(OCC(=O)OC(C)CN(C)Cc2ccccc2)cc1` (centres undefined), with 5% (inactive); and `CCN(CCCNC(=O)CSc1cc(=O)n(C)c2cc(Cl)ccc12)Cc1ccccc1`, with 55.4% (active); and `COC(=O)c1[nH]c2ccccc2c1NC(=O)CN1CCCc2ccccc21`, with 0.3% (inactive).
For the compound `O=C(CSCc1ccc(Cl)cc1)N1CCCCC1`, the activation was 2% (inactive).
Regarding `CC(=O)c1ccc(-n2nnnc2SCC(=O)N2CCN(C(=O)c3ccco3)CC2)cc1`, the activation was 0.3% (inactive).
For `Cc1ccccc1-c1n[nH]c(=S)n1/N=C/c1ccc(-c2ccccc2Br)o1`, the activation was 32.5% (active).
In the case of `N#Cc1c(C(F)(F)F)cc(-c2ccc(Cl)cc2)nc1SCC(=O)O`, the activation is 3.2% (inactive).
Then `O=C(C1CCN(C2CCN(Cc3cccc4c3OCO4)CC2)CC1)N1CCOCC1`, with 1.6% (inactive).
On to `Cc1n[nH]c(=O)nc1N/N=C/c1cccs1`, for which the activation was 22.1% (active).
For the compound `O=C(O)Cc1sc(-c2ccccc2)nc1-c1cccs1`, the activation was 28.9% (active).
Take `Cc1cccc(NC(=O)c2ccc3nsnc3c2)c1C`: the activation is 4.5% (inactive).
Take `COc1cc(C2C(C(=O)c3ccc(C)o3)=C(O)C(=O)N2Cc2cccnc2)ccc1O` (centres undefined): the activation is -0.3% (inactive).
Then `O=C(NCCOc1ccccc1F)Nc1ccc(Br)cc1`, with 3.6% (inactive).
As to `Cc1nn(C)c(C(=O)NNC(=S)NC2CCCCC2)c1Cl`, the activation was -8.4% (inactive).
On to `COc1ccccc1CCNC(=O)CSc1nnc2ccc(-c3cccnc3)nn12`, for which the activation is 4.1% (inactive).
`O=C(Nn1cnc2ccccc2c1=O)c1ccccc1`: the activation is 12.8% (inactive).
Regarding `Cc1ccc(-c2cc(C(=O)NCc3cn(C)nc3C)c3cc(Br)ccc3n2)cc1`, the activation is 22.7% (active).
Consider `CCc1nnc(NC(=O)c2cccs2)s1`, for which the activation was 1.3% (inactive).
For the compound `CC(C)NC(=O)NC(=O)CSc1nnc(-c2ccccc2F)n1N`, the activation is 1.8% (inactive).
Consider `COc1cc(NC(=O)COC(=O)c2cnc(C)cn2)c(C)cc1[N+](=O)[O-]`, for which the activation is -1% (inactive).
Turning to `COc1ccc(-c2ccc(CCC(=O)O)n2NC(=O)c2ccc(C(C)(C)C)cc2)cc1`, the activation was 4.4% (inactive).
In the case of `Cn1c(-c2sccc2OCc2cccc(C(F)(F)F)c2)n[nH]c1=S`, the activation is 2.2% (inactive).
For the compound `Cc1cc(N2C(=O)C(=O)/C(=C(/O)c3ccc(Cl)cc3)C2c2cccc(Br)c2)no1` (centres undefined), the activation is 20.6% (active).
The value for `CNC(=O)c1[nH]cnc1C(=O)N[C@@H](CC(C)C)C(=O)OC(C)(C)C` was 5.5% (inactive); that for `COc1cc(CNC2CCCC2)c(Br)cc1OCc1ccccc1` was 1.4% (inactive).
With `COC(=O)NNC1=CC(=O)CC(C)(C)C1`, the activation was 5.4% (inactive).
Then `Cc1cccc(OCc2nnc(SCC(=O)N3CCN(C(=O)c4ccco4)CC3)n2C)c1C`, with 5.6% (inactive); and `COc1cccc(NC(=S)NCc2ccccn2)c1`, with 2.4% (inactive).
`CC(C)C(NC(=O)C1CCC(C(C)(C)C)CC1)C(=O)NCCCN1CCCCC1` (centres undefined): the activation was 13.2% (inactive).
For `CC(=O)Nc1ccccc1OC(C)C(=O)N1CCC(C)CC1` (centres undefined), the activation was 3.2% (inactive).
Then `COc1ccc(NS(=O)(=O)c2ccc(O)c(C(=O)OCC(=O)NC3CCCCC3)c2)cc1`, with 4.7% (inactive); and `CC(=O)c1ccc(S(=O)(=O)N2CCN(c3nc4c(C)c(C)ccc4cc3C#N)CC2)cc1`, with 27.9% (active); and `CCOC(=O)N1CCC(NC(=O)COc2cc(=O)n(C)c3ccccc23)CC1`, with -0.7% (inactive).
As to `CCOC(=O)c1ccccc1C(=O)N1CCOCCOCCOCC1`, the activation is -0.2% (inactive).
For `Cc1nn2cc(-c3ccc(Cl)cc3)cnc2c1Br`, the activation is 9.4% (inactive).
Then `Cc1cc(C)c2c(c1)cc(C)c1nnc(SCC(=O)Nc3cc(C)on3)n12`, with 22.2% (active).
For `C=CCN(CC=C)CCOc1ccccc1[N+](=O)[O-]`, the activation was 2.5% (inactive).
As for `COC(=O)c1c(C)[nH]c(C)c1-c1ccc([N+](=O)[O-])cc1`, the activation was -0.7% (inactive).

(Values after PubChem BioAssay AID631 (The Scripps Research Institute Molecular Screening Center, 2007).)
